Results on 57 molecules are retold here after PubChem BioAssay AID2025 (NMMLSC, 2009).

In all, about 330,000 compounds went through this assay and about 980 (0.3%) were called active.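 How the source made its calls: active means percent response vs DMSO below 50%; inconclusive means fewer than 70 events counted for the yeast strain; inactive means the rest.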 Only a selection was taken, and actives are over-represented in it overall.

The nature of the assay: RPL19A-GFP expression modulators in yeast, primary screen, cell-based, S. cerevisiae, multiplex flow cytometry, MLPCN (AID 2025).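 Further: median channel GFP fluorescence of the barcoded RPL19A-GFP strain; ratio of sample median GFP to plate DMSO average so 100% = DMSO; lower means less RPL19A-GFP as with rapamycin TOR inhibition.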 Conditions: S. cerevisiae RPL19A-GFP strain, 3 h, at 10 µM, stronger effect = lower value. On the technique in general: In flow cytometry, cells or beads pass a laser one at a time.
Turning to `COc1cc(CNc2ncn[nH]2)ccc1OCc1ccccc1C`, the percent response vs DMSO is 103% (inactive).
Next, `CC1(C)OC(=O)N2CCc3ccccc3C21C` (configuration not stated): 99% (inactive).
Next, `CCOc1ncccc1C(=O)OCC(=O)N1c2ccccc2CC1C` (configuration not stated): 95.9% (inactive); `CC(=NNC(=O)c1ccc2nc[nH]c2c1)c1ccc(Br)cc1`: 103% (inactive).
To `O=C(NCc1ccccc1Cl)C1CCN(S(=O)(=O)c2cccc3nonc23)CC1` belongs 49% [may fluoresce violet] (active); to `CCC(c1nnnn1Cc1ccco1)N(CCc1ccccc1)Cc1cc2cccc(C)c2[nH]c1=O` (configuration not stated), 100% (inactive).
Turning to `CC(C)(C)OC(=O)c1c(N)n(CCCN2CCCC2=O)c2nc3ccccc3nc12`, the percent response vs DMSO was 90% (inactive).
To `FC(F)(F)Oc1ccc(-c2cn3cccnc3n2)cc1` belongs 30.4% [may fluoresce violet] (active).
Next, `COc1ccc([N+](=O)[O-])cc1NCC(=O)c1ccc(C)cc1`: 104% (inactive); `COc1ccccc1NC(=S)N1CCN(c2ccc(F)cc2)CC1`: 106% (inactive); `O=C(c1ccccc1)N1CCN(c2ccc([N+](=O)[O-])c(NCc3ccco3)c2)CC1`: 98.5% (inactive).
Next, `COc1cc(C2C3=C(CCCC3=O)OC3=C2C(=O)CCC3)ccc1OCC(=O)Nc1ccccc1`: 110% (inactive).
`COc1ccccc1OCCNCC(O)COc1cccc2[nH]c3ccccc3c12` (configuration not stated): the percent response vs DMSO is 103% (inactive).
To `Cc1c(NC(=O)Nc2cccc([N+](=O)[O-])c2)c(=O)n(-c2ccccc2)n1C` belongs 102% (inactive).
To `CCC(c1nnnn1Cc1ccco1)N(Cc1cc2cc(OC)ccc2[nH]c1=O)C1CCCCC1` (configuration not stated) belongs 39.1% [may fluoresce violet] (active); to `COc1ccc(-c2nc3ccccc3n2CCC(C)C)cc1OC`, 98.3% (inactive); to `O=C(NCc1ccncc1)C1CCN(C(=O)c2cccc(Cl)c2)CC1`, 42.1% [may fluoresce violet] (active).
Next, `C=C1CCN([C@@H](Cc2ccccc2)C(=O)N2CCOCC2)S(=O)(=O)c2ccccc21`: 102% (inactive); `CCC(Oc1ccccc1)C(=O)NCc1cccnc1` (configuration not stated): 100% (inactive); `CC(C)COP(=O)(c1ccc(N(C)C)cc1)C(Nc1ccccc1)c1cccnc1` (configuration not stated): 100% (inactive).
Regarding `COc1ccc(C(=O)NC(Cc2ccc(OC(=O)c3ccc(OC)cc3)cc2)C(=O)O)cc1` (configuration not stated), the percent response vs DMSO was 96.9% (inactive).
Next, `O=C(CCc1ccc(S(=O)(=O)N2CCOCC2)cc1)NN=C1CCCCCCC1`: 101% (inactive); `O=C(CNC(=O)c1ccc(Cl)cc1Cl)NCC(=O)Nc1ccccc1N1CCOCC1`: 100% (inactive).
To `Cc1nc2c(ncn2-c2ccccc2)c(=O)n1NC(=O)CN1CCCC1` belongs 27.7% [may fluoresce violet] (active); to `COc1ccc(NC(=O)c2cccc(Cl)c2)c[n+]1[O-]`, 106% (inactive); to `O=C1N(c2ccc(Cl)cc2)C(c2ccc(Cl)cc2)N2CCCN12` (configuration not stated), 95.4% (inactive).
Take `CCCS(=O)(=O)Nc1ccc(-c2cn3c(n2)SCC3)cc1`: the percent response vs DMSO is 40.4% [may fluoresce violet] (active).
To `C=CCc1cccc(/C=N/NC(=O)COc2ccc(-n3cnnn3)cc2)c1O` belongs 105% (inactive); to `O=C(CCNC(=O)c1ccc(Br)cc1)NCCCc1ccccc1`, 101% (inactive); to `CC1(C)CC2CC(C)(CN2c2ncnc3ccc(Br)cc23)C1` (configuration not stated), 105% (inactive).
On to `CCCC(=O)N(CCc1ccccc1)Cc1nc2ccccc2c(=O)[nH]1`, for which the percent response vs DMSO is 90.4% (inactive).
Consider `Cc1ccccc1S(=O)(=O)Cc1ccc(C(=O)NCCN2CCCCC2C)o1` (configuration not stated), for which the percent response vs DMSO is 34.3% [may fluoresce violet] (active).
Consider `O=C1CSC(c2cccc(F)c2)N1c1ccc(O)cc1` (configuration not stated), for which the percent response vs DMSO is 95.8% (inactive).
Next, `CC(C)(C)C(=O)Nc1ccc(-c2cn3cccnc3n2)cc1`: 105% (inactive).
Next, `Cc1cccc(OCC(=O)NC2CC(C)(C)NC(C)(C)C2)c1`: 98.6% (inactive).
Next, `Cc1cc2c(cc1C)N(Cc1ccccc1)C1=NCCCN12`: 101% (inactive).
In the case of `COc1ccccc1CN1CCCC(N2CCN(c3ccc(F)cc3)CC2)C1` (configuration not stated), the percent response vs DMSO is 30.8% [may fluoresce violet] (active).
Next, `CC1CCN(C(=O)CN(c2ccc(Oc3ccccc3)cc2)S(C)(=O)=O)CC1`: 100% (inactive); `COc1ccc(CN2CC(C(=O)NC3CCCCC3)CC2=O)cc1` (configuration not stated): 99.4% (inactive).
Next, `O=C(c1cc2ccccc2o1)N1CCN(c2cccc(C(F)(F)F)c2)CC1`: 98.3% (inactive); `CCCCNC(=O)c1cn(CC)c2cc(N3CCN(C(=O)c4ccco4)CC3)c(F)cc2c1=O`: 95.5% (inactive); `CCCc1noc2c1/C(=N\O)CCC2`: 98.8% (inactive).
To `CCC(=O)Nc1ccc(C(=O)N2CCN(C(=O)c3ccco3)CC2)cc1` belongs 94.2% (inactive).
With `Cc1cccc(C(=O)NC(=S)N(C)C2CCCCC2)c1`, the percent response vs DMSO is 96.9% (inactive).
As for `CCOc1ccc(Br)cc1S(=O)(=O)Nc1ccc(C(=O)OC(C)C(=O)N(C)c2ccccc2)cc1` (configuration not stated), the percent response vs DMSO was 99.2% (inactive).
Next, `CCOc1ccccc1NC(=O)C12CC3CC(C1)CC(c1ccc(C)cc1)(C3)C2`: 101% (inactive).
Turning to `CCOC(=O)C1CCCCN1Cc1ccc(OC)c(OC)c1OC` (configuration not stated), the percent response vs DMSO was 94.8% (inactive).
Next, `Cc1ccc(CNC(=O)CCS(=O)(=O)c2ccc3c(c2)CC(C)N3C(=O)C2CC2)o1` (configuration not stated): 17.4% [may fluoresce violet] (active); `O=C(c1cc(S(=O)(=O)N2CCOCC2)ccc1Cl)N1CCOCC1`: 112% (inactive); `CCC(=O)N1c2ccc(S(=O)(=O)CCC(=O)N3CCN(c4ccccc4)CC3)cc2CC1C` (configuration not stated): 105% (inactive).
To `O=P(c1cccs1)(c1cccs1)c1cccs1` belongs 98.8% (inactive).
Turning to `Cc1cc(C)cc(N(CC(=O)NC2CCCC2)C(=O)CCC(=O)Nc2cc(C)on2)c1`, the percent response vs DMSO is 46.1% [may fluoresce violet] (active).
Next, `CC(C)(C)NC(=O)CN(Cc1cccs1)C(=O)CNS(=O)(=O)c1ccccc1`: 107% (inactive); `Cn1ccsc1=NC(=O)c1cc(S(=O)(=O)N2CCOCC2)ccc1Cl`: 101% (inactive).
Next, `O=C(CNC(=O)c1ccccc1)Oc1ccc([N+](=O)[O-])cc1`: 103% (inactive); `Cc1ccccc1S(=O)(=O)N1[C@@H](c2cccc(Cl)c2)C(C(=O)O)=CC[C@H]1c1ccc(Cl)cc1`: 99.8% (inactive); `O=C(COc1ccc(-n2cnnn2)cc1)Nc1ccccc1Cl`: 33.1% [may fluoresce violet] (active).
